From PubChem BioAssay
An excerpt weighted towards active compounds, which were near 3.3% of everything screened.
Sm TGR inh – inhibitors of Schistosoma mansoni thioredoxin glutathione reductase; actives 3% (n = 360,000); Potency, µM (titrated, usually from 114 µM), for the others: at the top dose activity change, negative = inhibition, usual class: inhibitors; purified TGR, DTNB reduction, TNB absorbance 405 nm; Q962Y6; note: % is set by controls: 0 for no effect and ±100 for the full control effect; nearly all actives have a fitted effect of over 60% in size
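Kinetic colorimetric format: TGR-catalysed, NADPH-driven DTNB reduction monitored via TNB absorbance. Enzyme dispensed at 20 nM; compound exposure 15 min at room temperature before reaction start.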
RE007 growth inh – less growth of the S. pombe RE007 Vpr strain. S. pombe RE007 Vpr strain, BacTiter-Glo ATP luminescence, 24 h. Potency, µM (highest dose often 92.2 µM), for the others: at the highest dose activity change, negative = less growth, actives largely listed as inhibitors. actives 0.21% (n = 360,000). AID 651644; active = well fitted falling curve with a large enough effect; inconclusive = small, poorly fitted or top-dose-only effect; inactive = no such curve, though single readings can be large or run the other way; note: % is set by controls: 0 for no effect and ±100 for the full control effect; nearly all actives have a fitted effect of over 50% in size
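Fission yeast RE007 carrying one integrated HIV-1 vpr copy, seeded at OD 0.01 in PMG+AL medium with 23 nL pinned compound. Grown 24 h at 30 degrees; viability read by BacTiter-Glo luminescence after 5 min.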
AmpC detergent – AmpC beta-lactamase inhibition with detergent present | P00811 | AmpC hydrolysis of nitrocefin, absorbance 480 nm, 0.01% Triton | Potency, µM (doses to about 114 µM), without a hit: at the top dose activity change, negative = inhibition, usual class: inhibitors | actives 0.041% (n = 370,000) | AID 485294;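 note: 0% = no-compound wells and -100% = no-enzyme wells; nearly all actives have a fitted effect of over 25% in size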
Target sequence (P00811 whole entry, looked up): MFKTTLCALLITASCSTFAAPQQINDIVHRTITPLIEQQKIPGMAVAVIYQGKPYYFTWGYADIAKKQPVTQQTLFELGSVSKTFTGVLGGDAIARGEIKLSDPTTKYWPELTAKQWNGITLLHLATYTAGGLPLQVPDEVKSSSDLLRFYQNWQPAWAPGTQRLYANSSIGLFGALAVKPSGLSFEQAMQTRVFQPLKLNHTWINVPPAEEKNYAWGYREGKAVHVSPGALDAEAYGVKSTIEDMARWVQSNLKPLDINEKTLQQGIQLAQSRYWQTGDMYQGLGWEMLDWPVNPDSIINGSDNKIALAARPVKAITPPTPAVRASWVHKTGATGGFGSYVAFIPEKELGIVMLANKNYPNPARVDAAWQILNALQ
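20 mM phosphate pH 7.0 + 0.01% (detergent screen) or 0.0001% Triton X-100; 5.3 nM AmpC reagent; cpd preinc 15 min RT; nitrocefin (800 uM stock) to start; A480 q20 s × 4 min; Activity was normalised to no-enzyme and no-compound control wells.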
AmpC inh no detg – blocks E. coli AmpC beta-lactamase in detergent-free assay | Potency, µM (doses to about 57.1 µM), for inactives: at the top dose activity change, negative = inhibition, hits mostly inhibitors | P00811 | actives 0.52% (n = 330,000) | AID 485341 | AmpC nitrocefin hydrolysis, absorbance 480 nm, 0.0001% Triton;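 note: plate controls were no compound for no effect and no enzyme for full effect; nearly all actives have a fitted effect of over 20% in size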
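20 mM phosphate pH 7.0 + 0.01% (detergent screen) or 0.0001% Triton X-100; 5.3 nM AmpC reagent; cpd preinc 15 min RT; nitrocefin (800 uM stock) to start; A480 q20 s × 4 min; Activity was normalised to no-enzyme and no-compound control wells.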
SARS PLP yeast – SARS-CoV PLP inhibition in yeast. S. cerevisiae expressing SARS-CoV PLpro, growth rescue. Potency, µM (highest dose often 32.9 µM), inactives show at the highest dose activity, positive = growth rescue, most hits filed as activators. actives 0.19% (n = 330,000). AID 485353; calls by dose curve; note: 0% is about no effect; nearly all actives have a fitted effect of over 55% in size
Tb PYK inh – T. brucei pyruvate kinase inhibition; Q57TT1; TbPYK enzyme, Kinase-Glo Plus ATP luminescence, 45 min; Potency, µM (highest dose often 76.8 µM), for the others: top-dose activity, negative = inhibition, actives largely listed as inhibitors; actives 0.12% (n = 410,000); note: % is set by controls: 0 for no effect and ±100 for the full control effect; nearly all actives have a fitted effect of over 50% in size
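Readout: single end-point luminescence (Kinase-Glo Plus, 10 min). Reaction conditions were TbPYK/substrate plus 130 uM ADP, 45 min at RT, pH 7.2 TEA buffer. No-enzyme wells served as controls, and data were normalized before concentration-response fitting.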
* hit, by the source's call; u = inconclusive; x = not tested or not shown; [ ] = another dose, or the depositor's remark. Unless noted, calls come from the whole dose curve; as a rule, active = well fitted curve in the direction sought with a large enough effect; inconclusive = small, poorly fitted or top-dose-only effect, or another doubt; inactive = no such curve, though single readings can be large; an effect the other way counts as inactive or inconclusive. Potency is the fitted concentration of half-maximal effect.

SMILES | Sm TGR inh | RE007 growth inh | AmpC detergent | AmpC inh no detg | SARS PLP yeast | Tb PYK inh
Cc1[nH]c(=O)c(C#N)c2c1CCCC2 | -6% | -2% | 1% | -41% | 2% | -3%
COc1ccc(-c2nc(C)c(CCNC(=O)c3c(F)cccc3F)s2)cc1 | 2% | x | 1% | x | x | -3%
O=C1[C@@H]2C(c3cccnc3)=NO[C@@H]2C(=O)N1c1ccc2ccccc2c1 | 3.5µM* | 14µM* | -6% | -23% | -6% | -8%
CCc1ccc(-n2nc(C)c3c(C)cc(=O)n(CC(=O)Nc4cc(C)ccc4C)c32)cc1 | -7% | x | -10% | x | x | 3%
Nc1nnc2c(n1)CCCC2 | 32µM* | 4% | -1% | 0.16µM* | 3% | 0%
O=C(Nc1ccccc1)Oc1ccc[nH]c1=O | 50µM* | -8% | -4% | -8% | -2% | 7%
COc1cc(NC(=O)c2nn(C)c3c2CS(=O)(=O)c2ccccc2-3)cc(OC)c1 | 13% | 16% | 0% | 96% | -2% | 5%
O=C(CCC1N=C2c3ccccc3N=C(SCC(=O)Nc3ccccc3F)N2C1=O)NCc1ccco1 (stereo not given) | -1% | x | 16% | x | x | 2%
COc1ccccc1NS(=O)(=O)c1cc(C(=O)N2CCN(C/C=C/c3ccccc3)CC2)ccc1C | 35µM* | 3% | 6% | -11% | u | 3%
Cc1ccccc1CN1C(=O)C(C)S/C1=N/N=C/c1ccco1 (stereo not given) | 25µM* | -17% | -5% | -14% | -7% | -10%
Cc1nc2c(oc3ccccc32)c(=O)o1 | 11µM* | -10% | -1% | -21% | 1% | -2%
COc1cc(NC(=O)C2=C(N3CCOCC3)/C(=C\c3ccc(Br)cc3)CC2)cc(OC)c1OC | -7% | 2% | -13% | -26% | 5% | 9%
O=C1ON=C(c2ccccc2)/C1=C/c1ccc(-c2ccccc2[N+](=O)[O-])o1 | 11µM* | 33% | u | -51% | -58% | u
O=C(CCl)N(Cc1cc(=O)[nH]c2ccccc12)c1ccccc1 | 3.5µM* | x | -7% | -12% | 1% | 5%
CCOC(=O)c1cc(-c2ccccc2)n(-c2cccc(C(=O)N(C)c3ccc(C)cc3)c2)c1C | 11% | x | 17% | x | x | -2%[15.4 µM]
Cc1ccc(-c2nc(CS(=O)CC(=O)NC3CCCC(C)C3C)c(C)o2)cc1 (stereo not given) | 45µM* | 9% | 1% | 142% | -2% | -2%
COc1ccc(C2=CC3=C(Br)C(=O)C(C)(OC(=O)C4CCCC4)C(=O)C3=CO2)cc1 (stereo not given) | 7.1µM* | u | 0% | -35% | -15% | -15%
O=S(=O)(/N=C(\c1ccc(Cl)cc1)N1CCOCC1)c1ccccc1 | -4% | 12% | -11% | 0% | -23% | 0%
CCCOc1ccc(Cl)cc1/C=C1/C(=O)ON=C1C | 14µM* | -2% | -12% | -11% | 0% | -18%
CC(=O)SC1CC(=O)N(c2c(C)cccc2C)C1=O (stereo not given) | 14µM* | -11% | -4% | -20% | -1% | 2%
CCOC(=O)CN1C(=O)S/C(=C/c2ccco2)C1=O | u | -1% | u | -20% | 0% | -2%
O=C(NCc1ccc2c(c1)CCN2C(=O)c1ccc(F)cc1)c1cc2ccccc2[nH]1 | -3% | x | 11% | x | x | 3%
O=C(Nc1ccc2nc(-c3ccc(Br)o3)[nH]c2c1)c1cccs1 | 25µM* | 19% | -11% | -31% | -7% | -23%
Oc1ccc(/C=N/NC(=S)Nc2cccnc2)c(O)c1O | 10µM* | -18% | -15% | -48% | 24% | u
Cc1cc(C(F)(F)F)nc(SCc2ccc(C(=O)O)o2)n1 | 14µM* | -9% | -9% | -30% | 4% | -3%
CCOC(=O)CSC1=NC(=O)/C(=C\c2ccc(Cl)cc2)S1 | 3.5µM* | u | 4% | -39% | -49% | -1%
